Here are results for 13 compounds from PubChem BioAssay (NCI).

This is part of a sample that, as a whole, favours compounds with a hit. Of some 83,000 tested, about 20% had one in any assay.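 48-hour exposure, single concentration, 96-well plates; percent growth endpoint where 0 means no net growth. Active: below 10.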 A number with no mark means an inactive call. Activity calls are given as the source filed them.

Among the test systems are RPMI-8226 leukemia; OVCAR-8 ovarian; OVCAR-5 ovarian; OVCAR-4 ovarian; SK-OV-3 ovarian; IGROV1 ovarian; OVCAR-3 ovarian; HS 578T breast; NCI/ADR-RES ovarian; T-47D breast.
Common to all, as to assay: NCI-60 one-dose screen, 48 h (100 = growth as untreated, 0 = no growth, -100 = all killed)
What all share (conditions): 10 µM unless noted

As to `Cc1cccc2nc3c(n12)C(=O)C(=O)c1ccccc1-3`, the growth in the experiment with RPMI-8226 leukemia was 44.9%; in the experiment with OVCAR-8 ovarian, 46.9%; in the experiment on OVCAR-5 ovarian it was 104%; in the experiment with OVCAR-4 ovarian, 83.1%; in the experiment with SK-OV-3 ovarian, 79.5%; in the experiment with IGROV1 ovarian, 44.7%. Moreover, the growth with OVCAR-3 ovarian is 54%; in the experiment on HS 578T breast, 75.2%; with NCI/ADR-RES ovarian it was 50.3%; with T-47D breast it was 62.5%.

Take `S=C(Nc1ccc(Cl)cc1)c1ccccn1`: the growth with RPMI-8226 leukemia is 96.8%; with OVCAR-8 ovarian it was 92.7%; with OVCAR-5 ovarian, 102%; in the experiment with OVCAR-4 ovarian, 96.9%; in the experiment on SK-OV-3 ovarian, 94.3%; in the experiment on IGROV1 ovarian, 93.3%. Moreover, the growth was 109% with OVCAR-3 ovarian, 95.9% in the experiment with HS 578T breast, 96.6% with NCI/ADR-RES ovarian and 79.2% with T-47D breast.

With `COC(=O)/C=C1\SC(=Nc2ccc(C(F)(F)F)cc2)N(CCc2c[nH]c3ccccc23)C1=O`, the growth with RPMI-8226 leukemia was -22.5% (active); with OVCAR-8 ovarian it was -9.92% (active); in the experiment with OVCAR-5 ovarian it was -41.4% (active); with OVCAR-4 ovarian, -33.2% (active); in the experiment with SK-OV-3 ovarian, 10.4%; with IGROV1 ovarian, -66.1% (active). Moreover, the growth in the experiment on OVCAR-3 ovarian is -91% (active); in the experiment on HS 578T breast it was -2.51% (active); in the experiment on NCI/ADR-RES ovarian, -12.9% (active); with T-47D breast, -40.7% (active).

`C#CCN(CCCOc1ccc(Cl)cc1Cl)CCCSC(=O)CCCCCN1/C(=C\C=C2/CCCC(/C=C/C3=[N+](CCCCCC(=O)[O-])c4ccccc4C3(C)C)=C2Cl)C(C)(C)c2ccccc21`: the growth in the experiment with RPMI-8226 leukemia was -22.6% (active); in the experiment on OVCAR-8 ovarian, 8.18% (active); in the experiment with OVCAR-5 ovarian, 66.4%; in the experiment on OVCAR-4 ovarian it was 57.1%; in the experiment on SK-OV-3 ovarian it was 65%; in the experiment with IGROV1 ovarian, -13.2% (active). Besides, the growth in the experiment with OVCAR-3 ovarian is 1.44% (active); in the experiment on HS 578T breast, 6.47% (active); with NCI/ADR-RES ovarian, 106%; with T-47D breast, -21.4% (active).

With `NC(=N\N=C\c1ccccc1O)/C(N)=N/N=C/c1ccccc1O`, the growth is 61.1% in the experiment with RPMI-8226 leukemia; 81.3% with OVCAR-8 ovarian; 96.7% in the experiment with OVCAR-5 ovarian; 6.53% (active) with OVCAR-4 ovarian; 92.4% in the experiment with SK-OV-3 ovarian; 97.8% with IGROV1 ovarian. Further, the growth in the experiment on OVCAR-3 ovarian was 63.1%; in the experiment on HS 578T breast it was 68.8%; with NCI/ADR-RES ovarian it was 83.3%; with T-47D breast it was 64%.

`O=C(CCl)N1CCCc2ccccc21`: the growth in the experiment on RPMI-8226 leukemia is 102%; in the experiment with OVCAR-8 ovarian, 107%; in the experiment on OVCAR-5 ovarian, 99.2%; with OVCAR-4 ovarian, 102%; in the experiment with SK-OV-3 ovarian, 119%; in the experiment on IGROV1 ovarian, 106%. Also, the growth was 94.9% with OVCAR-3 ovarian, 105% in the experiment on HS 578T breast, 96.8% in the experiment with NCI/ADR-RES ovarian and 106% with T-47D breast.

As for `Clc1ccc2c(NCCCNC3CCCCC3)ccnc2c1`, the growth was 82% in the experiment on RPMI-8226 leukemia; 54.7% in the experiment on OVCAR-8 ovarian; 114% with OVCAR-5 ovarian; 91.2% in the experiment with OVCAR-4 ovarian; 140% with SK-OV-3 ovarian; 111% in the experiment with IGROV1 ovarian. Besides, the growth in the experiment on OVCAR-3 ovarian is 109%; in the experiment with HS 578T breast it was 108%; in the experiment on NCI/ADR-RES ovarian it was 109%; in the experiment on T-47D breast it was 108%.

On to `O=c1[nH]nc(-c2ccccc2)c2sc(NC(=S)Nc3ccc(Cl)cc3)nc12`, for which the growth is 87.8% with RPMI-8226 leukemia; 89.6% in the experiment with OVCAR-8 ovarian; 98.6% with OVCAR-5 ovarian; 91.6% in the experiment with OVCAR-4 ovarian; 62.3% with SK-OV-3 ovarian; 94.2% in the experiment on IGROV1 ovarian. In addition, the growth is 97.5% with OVCAR-3 ovarian, 102% in the experiment on HS 578T breast, 95.3% in the experiment on NCI/ADR-RES ovarian and 59% in the experiment with T-47D breast.

For the compound `O=C1C(Cl)=C(Nc2ccc3c(c2NC2=C(Cl)C(=O)c4ccccc4C2=O)C(=O)c2ccccc2C3=O)C(=O)c2ccccc21`, the growth was 28.1% in the experiment on RPMI-8226 leukemia; 22.3% in the experiment on OVCAR-8 ovarian; 3.29% (active) with OVCAR-5 ovarian; -12% (active) in the experiment on OVCAR-4 ovarian; 90.3% with SK-OV-3 ovarian; 6.05% (active) in the experiment on IGROV1 ovarian. The growth with OVCAR-3 ovarian was -2.06% (active); in the experiment with HS 578T breast it was 42.2%; in the experiment on NCI/ADR-RES ovarian, 7.89% (active); with T-47D breast it was 10.5%.

For the compound `CC(C)(C)c1nc2c(s1)c1nc(N)ncc1c1ccc(NS(=O)(=O)c3c(F)cccc3F)c(F)c12`, the growth was 68.9% in the experiment with RPMI-8226 leukemia; 61.1% with OVCAR-8 ovarian; 104% in the experiment with OVCAR-5 ovarian; 60.7% in the experiment with OVCAR-4 ovarian; 13.7% in the experiment on SK-OV-3 ovarian; 38.5% with IGROV1 ovarian. Also, the growth is 80.7% in the experiment on OVCAR-3 ovarian, 60.4% in the experiment with HS 578T breast, 80.6% with NCI/ADR-RES ovarian and 42.9% with T-47D breast.

As to `CNS(=O)(=O)c1cccc(-c2ccc3c4c(n(C)c(=O)c3c2)-c2ccccc2C4=O)c1`, the growth in the experiment with RPMI-8226 leukemia is 30.5%; in the experiment with OVCAR-8 ovarian, 43.9%; with OVCAR-5 ovarian, 95.2%; in the experiment on OVCAR-4 ovarian, 92.1%; in the experiment on SK-OV-3 ovarian, 71.8%; in the experiment on IGROV1 ovarian, 60.8%. The growth is 82.6% in the experiment with OVCAR-3 ovarian, 94.5% with HS 578T breast, 70.7% in the experiment on NCI/ADR-RES ovarian and 47% in the experiment on T-47D breast.

Regarding `Cc1nnc(/N=C2\NC(=O)/C(=C/c3ccc(N(C)C)cc3)S2)s1`, the growth is 58.9% in the experiment with RPMI-8226 leukemia; 78.6% in the experiment with OVCAR-8 ovarian; 99.9% with OVCAR-5 ovarian; 75.4% with OVCAR-4 ovarian; 72% in the experiment with SK-OV-3 ovarian; 60% in the experiment on IGROV1 ovarian. Also, the growth was 45.4% with OVCAR-3 ovarian, 85.6% in the experiment with HS 578T breast, 52.2% in the experiment on NCI/ADR-RES ovarian and 73.6% in the experiment with T-47D breast.

Regarding `O=C(CN1N=C(c2ccc(F)cc2)CCC1=O)Nc1nccs1`, the growth is 103% in the experiment with RPMI-8226 leukemia; 98.6% in the experiment with OVCAR-8 ovarian; 107% in the experiment with OVCAR-5 ovarian; 97.6% in the experiment on OVCAR-4 ovarian; 97.7% in the experiment on SK-OV-3 ovarian; 100% with IGROV1 ovarian. In addition, the growth with OVCAR-3 ovarian was 113%; with HS 578T breast, 100%; in the experiment on NCI/ADR-RES ovarian, 109%; in the experiment on T-47D breast, 83.7%.
